Data as given in ChEMBL document CHEMBL1201862, “PubChem BioAssay data set” (2004).
Out of some 400,000 compounds screened, about 2,100 (0.53%) were called active. Not shown: some 14% with an inconclusive outcome. No rule for the calls is given here. For the sample, actives were picked, then their nearest neighbours and some compounds at random.

These molecules were tested against Ataxin-2 (Homo sapiens) (UniProt Q99700) (assay: qHTS for Inhibitors of ATXN expression.).
Ataxin-2 (Homo sapiens), sequence (Q99700 whole entry): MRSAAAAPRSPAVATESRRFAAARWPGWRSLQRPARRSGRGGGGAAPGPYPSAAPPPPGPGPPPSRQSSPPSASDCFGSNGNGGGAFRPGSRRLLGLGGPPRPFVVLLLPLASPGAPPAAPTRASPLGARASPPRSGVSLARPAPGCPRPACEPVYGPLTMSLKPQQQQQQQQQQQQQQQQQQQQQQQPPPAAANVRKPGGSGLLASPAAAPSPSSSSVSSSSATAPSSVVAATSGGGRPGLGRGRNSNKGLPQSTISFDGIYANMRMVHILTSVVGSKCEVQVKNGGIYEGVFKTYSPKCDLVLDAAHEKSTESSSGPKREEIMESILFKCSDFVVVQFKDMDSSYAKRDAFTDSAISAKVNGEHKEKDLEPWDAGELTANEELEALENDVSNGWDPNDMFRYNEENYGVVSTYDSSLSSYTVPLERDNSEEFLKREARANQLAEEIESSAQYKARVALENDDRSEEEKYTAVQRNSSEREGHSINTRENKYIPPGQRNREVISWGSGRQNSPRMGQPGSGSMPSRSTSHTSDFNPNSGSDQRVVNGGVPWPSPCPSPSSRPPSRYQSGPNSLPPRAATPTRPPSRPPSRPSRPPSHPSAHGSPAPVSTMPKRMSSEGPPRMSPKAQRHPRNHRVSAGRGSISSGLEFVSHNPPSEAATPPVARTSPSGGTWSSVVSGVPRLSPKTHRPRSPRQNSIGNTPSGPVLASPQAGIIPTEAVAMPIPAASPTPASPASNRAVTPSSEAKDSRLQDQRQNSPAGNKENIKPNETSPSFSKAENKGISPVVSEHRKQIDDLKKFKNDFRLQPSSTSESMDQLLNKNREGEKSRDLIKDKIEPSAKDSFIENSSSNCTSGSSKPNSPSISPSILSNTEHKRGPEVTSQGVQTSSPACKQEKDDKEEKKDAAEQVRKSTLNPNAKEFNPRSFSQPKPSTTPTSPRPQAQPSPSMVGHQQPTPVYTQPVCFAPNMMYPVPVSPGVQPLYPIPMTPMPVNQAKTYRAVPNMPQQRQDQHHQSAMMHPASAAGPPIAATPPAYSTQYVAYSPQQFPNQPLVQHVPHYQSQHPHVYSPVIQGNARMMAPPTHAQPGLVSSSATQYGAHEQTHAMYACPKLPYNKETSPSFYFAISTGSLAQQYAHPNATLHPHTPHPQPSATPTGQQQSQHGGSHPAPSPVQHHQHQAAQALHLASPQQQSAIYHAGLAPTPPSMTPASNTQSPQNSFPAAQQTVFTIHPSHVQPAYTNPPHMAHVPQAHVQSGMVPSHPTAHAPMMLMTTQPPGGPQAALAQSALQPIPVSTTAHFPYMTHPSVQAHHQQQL
Type: functional
`Cc1ccc(C(=O)NNC(=O)COC(=O)COc2ccccc2C#N)cc1` was tested, and the Potency was “inactive”. `CCCCC(C(=O)NC(C)c1ccccc1)C(=O)NC(C)c1ccccc1` (configuration not stated) was tested, and the Potency was “inactive”. With `Cc1nc2ccc(NC(S)=NC3CCCCC3)cc2nc1C` the Potency was “inactive”. With `CCC(C(=O)NCc1cccc(C)c1)n1nc(C)c2c(C)n(-c3ccccc3)nc2c1=O` (configuration not stated) the Potency was “inactive”. With `CN(C)CCCN=C(S)Nc1ccc(Oc2ccccc2)cc1` the Potency was “inactive”. For `O=C(O)c1cccc(Nc2nc(-c3cc4ccccc4oc3=O)cs2)c1`, the Potency was “inactive”. With `O=C(COC(=O)c1ccc(Cl)nc1)Nc1ncc(Cl)cc1Cl` the Potency was “inactive”. `OC1(c2ccc(F)cc2)CCN(Cc2cccnc2)CC1` was tested, and the Potency was “inactive”. `Cn1c(N)c(C(=O)COC(=O)CCOc2ccc(C(C)(C)C)cc2)c(=O)n(C)c1=O` was tested, and the Potency was “inactive”. For `Nc1c(C(=O)c2ccccc2)sc(Nc2ccc(Cl)c(Cl)c2)c1C(=O)Nc1ccccc1`, the Potency was 28.2 µM (active). For `COc1ccc(C(=O)c2oc3ccccc3c2NC(=O)c2ccc(F)cc2)cc1`, the Potency was “inactive”. For `COc1ccc(NC(=O)COC(=O)c2[nH]nc3ccccc23)c(OC)c1`, the Potency was “inactive”. `FC(F)(F)c1cc(CCN2CCNC[C@@H]2Cc2ccccc2)cc(C(F)(F)F)c1` was tested, and the Potency was 25.1 µM (active). With `CCCCN(C(=O)CSc1nnc2ccccn12)c1c(N)n(Cc2ccccc2)c(=O)[nH]c1=O` the Potency was “inactive”. In the case of `Cc1ccc(Cn2c(C(=O)O)c(CNCc3ccc(OC(C)C)cc3)c3ccc(C)cc32)cc1`, the Potency is reported as 35.5 µM (active). In the case of `O=C(COC(=O)c1cnc(Cl)c(Cl)c1)c1ccc(F)cc1`, the Potency is reported as “inactive”. `Nc1nc(Sc2ccc([N+](=O)[O-])c3nonc23)c2nc[nH]c2n1` was tested, and the Potency was 22.4 µM (active). With `CN(Cc1ccsc1)C(=O)CCc1nnc(CCCc2ccccc2)o1` the Potency was “inactive”. In the case of `CCCCN1CCc2c(c3ccccc3n2Cc2ccccc2)C1`, the Potency is reported as 28.2 µM (active). `C=C(C)COc1ccc(-c2n[nH]cc2-c2ccc(OC)c(OC)c2)c(O)c1` was tested, and the Potency was 44.7 µM (active). In the case of `Cc1[nH]c2ccccc2c1/C=C/C(=O)c1ccncc1`, the Potency is reported as “inactive”. `CCN(CC(=O)NCc1cccs1)C(=O)/C=C/c1ccc(F)cc1` was tested, and the Potency was “inactive”. `COc1ccc([N+](=O)[O-])cc1NC(=O)CC(c1ccccc1)c1ccccc1` was tested, and the Potency was “inactive”. In the case of `COC(=O)c1ccsc1NC(=O)c1cccc(OC)c1`, the Potency is reported as “inactive”. `CCCCn1c(N)c(N(CCC(C)C)C(=O)c2ccc(-c3ccc([N+](=O)[O-])cc3)o2)c(=O)[nH]c1=O` was tested, and the Potency was 20 µM (active). With `CC(=O)Oc1ccc2cc(-c3ccccc3)c(=O)oc2c1` the Potency was “inactive”. In the case of `CCOC(=O)c1cc(C#N)c(Nc2ccccc2OC)nc1C(F)(F)F`, the Potency is reported as “inactive”. With `COc1cc(N=Nc2cccc(S(N)(=O)=O)c2)c2ccccc2c1N` the Potency was 35.5 µM (active). With `Cc1cc(Sc2nc(NC(C)(C)C)nc(N3CCOCC3)n2)nc(Cl)n1` the Potency was “inactive”. For `CCOc1ccccc1NC(=O)c1c(NC(=O)Cc2ccc(OC)cc2)sc2c1CCC2`, the Potency was 25.1 µM (active). For `COC(=O)c1cn(C(=O)c2cc(C)cc(C)c2)c2ccccc12`, the Potency was “inactive”. `Cc1ccc(C(=O)OCC(=O)NCc2ccco2)cc1C` was tested, and the Potency was “inactive”. With `COc1ccc(NC(=O)c2ccc(S(=O)(=O)C(F)F)cc2)c(OC)c1` the Potency was “inactive”. For `CCCc1c(-c2ccc(Cl)cc2)ncn1Cc1ccccc1OC`, the Potency was 44.7 µM (active). `N=c1oc2cc(O)ccc2cc1C(=O)Nc1nc2ccccc2s1` was tested, and the Potency was “inactive”. `COc1ccc(Cn2c(C(=O)O)c(CNCc3ccc(C)o3)c3ccc(C)cc32)cc1` was tested, and the Potency was 17.8 µM (active). With `Nc1ccc(-c2nc(-c3ccccc3)nc3ccccc23)cc1` the Potency was “inactive”. For `CC(C)C(NC(=O)c1c(F)cccc1F)C(=O)NCCc1ccc(S(N)(=O)=O)cc1` (configuration not stated), the Potency was “inactive”. With `COc1ccc(C2=CC(c3ccc(Cl)cc3)n3cnnc3N2)cc1OC` (configuration not stated) the Potency was “inactive”. With `CCCC(=O)Nc1ccc(C(=O)COC(=O)C2CC2C)cc1` (configuration not stated) the Potency was “inactive”. With `CN(C)CCCN1C(=O)c2cccc3c(Br)ccc(c23)C1=O` the Potency was “inactive”. In the case of `COc1ccc(CC(N)c2csc(NC(=O)Nc3ccc(C(C)C)cc3)n2)cc1` (configuration not stated), the Potency is reported as 39.8 µM (active). `CC(C)C(=O)Nc1ccc(C(=O)N/N=C/c2cc(Br)cc(Br)c2O)cc1` was tested, and the Potency was “inactive”. `Cc1cccc(/C=C(\C(=O)C(=O)O)c2ccc3ccccc3n2)c1` was tested, and the Potency was “inactive”. For `COc1cc(OC)c(-c2cc(C(=O)NCc3ccc(F)cc3)c3c(-c4ccccc4)[nH]nc3n2)cc1OC`, the Potency was 44.7 µM (active). In the case of `CCN(c1ccc(OCC(=O)OCC(=O)Nc2ccc(F)c(F)c2F)cc1)S(=O)(=O)c1ccccc1`, the Potency is reported as “inactive”. `Cc1ccc(COc2ccsc2C(=O)NN)cc1` was tested, and the Potency was “inactive”. With `CCC(C(=O)NCCc1ccccc1OC)n1nc(C)c2c(C)n(-c3ccccc3)nc2c1=O` (configuration not stated) the Potency was “inactive”. In the case of `CCCCNC(=O)C[C@@H]1C[C@@]2(C(=O)OC)CCCCC=C2N(CCC2=CCCCC2)C1=O`, the Potency is reported as 39.8 µM (active). In the case of `Cc1ccc(-c2nc3n(n2)C(c2ccccc2C)C=C(c2ccc(Cl)cc2)N3)cc1` (configuration not stated), the Potency is reported as “inactive”. With `CCOc1ccc(-n2c(C)cc(C(=O)CCl)c2C)cc1` the Potency was 29.9 µM (active). For `CC(C)C(OC(=O)CN1C(=O)COc2ccccc21)C(=O)NC1CCCCC1` (configuration not stated), the Potency was “inactive”.
